Pemphigus Ab inh – blocks pemphigus antibody binding to human desmoglein-3; DSG3-coupled beads, scFv-anti-DSG3-GFP binding, flow cytometry; active compounds read low; binding (percent of control), % at 10 µM; 0.48% of 310,000 active; AID 588358;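 active = binding more than 3 SD below its plate's average and above zero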;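 also: hits lower antibody fragment binding to DSG3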
GRK2 aptamer HTS – blocks RNA aptamer binding to human GRK2; P25098; bead flow cytometry, FAM-aptamer displacement from GRK2; inhibition of aptamer binding, % at 10 µM; 0.59% of 330,000 active;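 active = inhibition of aptamer binding above 40%, roughly 3 SD of noise, on plates passing a quality check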;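 also: median bead fluorescence of bound FAM aptamer so fluorescent compounds give negative values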
GASC-1 inh – inhibitors of human GASC-1 (JMJD2C) demethylase; inhibition, % at 2.35 µM; GST-JMJD2C(1-420) H3K9me3 demethylation, DELFIA europium; 0.069% of 330,000 active; Q9H3R0;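 active = more than half of a compound's replicate wells show inhibition beyond 50%, single wells judged on their own value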;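 also: signal counts dimethyl H3K9 product captured on neutravidin plate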
Target sequence (Q9H3R0 1-420 limits assumed): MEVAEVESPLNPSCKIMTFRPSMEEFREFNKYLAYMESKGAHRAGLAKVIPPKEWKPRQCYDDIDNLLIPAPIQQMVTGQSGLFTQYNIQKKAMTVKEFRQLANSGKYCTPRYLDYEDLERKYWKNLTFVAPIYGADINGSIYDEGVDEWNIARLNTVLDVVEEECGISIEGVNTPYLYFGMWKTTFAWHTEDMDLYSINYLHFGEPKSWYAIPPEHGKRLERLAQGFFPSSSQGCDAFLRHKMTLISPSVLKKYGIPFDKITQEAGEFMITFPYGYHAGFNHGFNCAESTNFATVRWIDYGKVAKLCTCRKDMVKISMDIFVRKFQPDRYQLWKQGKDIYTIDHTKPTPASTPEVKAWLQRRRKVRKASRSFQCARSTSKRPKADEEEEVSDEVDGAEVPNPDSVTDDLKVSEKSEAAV
PREPL inhibitor – human PREPL enzyme inhibition; Q4J6C6; recombinant PREPL, fluorescence polarization activity-based probe; inhibition, % at 5.96 µM; 0.68% of 320,000 active; AID 2751; in the data active = inhibition above about 43%
VLA-4 inh – inhibition in a human VLA-4 binding assay | P13612 | VLA-4 expressing cells, ligand binding flow cytometry | inhibition, % (about 7 µM as worked out from the volumes in the protocol) | 0.2% of 330,000 active | AID 2557; in the data active = inhibition above about 50%
GRK2 CP1 – confirmation of human GRK2 inhibitors displacing RNA aptamer | shares compounds with GRK2 aptamer HTS | bead-bound GRK2, FAM-aptamer displacement, flow cytometry | aptamer displacement, % at 10 µM | 4% of 2,000 active | AID 504451;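 active = aptamer displacement above 40%, near three times the noise of non-fluorescent compounds, on plates passing quality checks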;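 also: negative values mostly reflect intrinsic compound fluorescence rather than true enhancement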
Aptamer quench SP – aptamer fluorescence quenching in GRK2 counter-screen; shares compounds with GRK2 aptamer HTS; Carboxyfluorescein RNA aptamer on beads, flow cytometry quenching; active compounds read low; 2,000 tested, under 10 active; fluorescence response (% of DMSO), % at 10 µM;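 active = compounds that quench the bead-bound fluorescent RNA probe, cutting fluorescence to under half of the solvent control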;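 also: counterscreen run without GRK2 so only probe quenching by compound is measured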
GRK2 confirm 2 – human GRK2 inhibition confirmation, cherry pick 2. shares compounds with GRK2 aptamer HTS. bead-bound GRK2, FAM-aptamer displacement, flow cytometry. inhibition of aptamer binding, % at 10 µM. 360 tested, under 10 active;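 active = inhibition of aptamer binding above 40%, about triple the noise seen with nonglowing compounds, on plates passing quality control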;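 also: negative values mostly come from compounds that fluoresce themselves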
FAM quench SP – counter-screen for GRK2 binding hits: quenchers of fluorescent RNA aptamer. shares compounds with GRK2 aptamer HTS. carboxyfluorescein RNA aptamer beads, flow cytometry quenching; active compounds read low. fluorescence response vs DMSO, % at 10 µM. 360 tested, under 10 active;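 active = response vs DMSO under 50%, meaning signal dropped by over half, treated as fluorescence quencher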;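 also: labelled aptamer on streptavidin beads without GRK2 as a quench counter-screen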
Hits are given with their value; ! = a repeat was not active. An excerpt weighted towards active compounds, which were near 1.6% of everything screened.

How did O=[N+]([O-])c1ccc2[nH]c(O)c(N=Nc3ccc(F)cc3)c2c1 do in these assays?
Pemphigus Ab inh: inactive; GRK2 aptamer HTS: inactive; GASC-1 inh: inactive; PREPL inhibitor: inactive; VLA-4 inh: inactive

What do the screens show for `Cc1ccc(S(=O)(=O)N2CCOCC2)cc1NC(=O)COC(=O)c1ccc2c(c1)OCO2`?
Pemphigus Ab inh: inactive; GRK2 aptamer HTS: 100.0; GASC-1 inh: inactive; PREPL inhibitor: inactive; VLA-4 inh: inactive; GRK2 CP1: inactive; Aptamer quench SP: inactive

How did O=C(NCC1CCCO1)c1cc2cc(Cl)ccc2[nH]1 (stereo not drawn) do in these assays?
Pemphigus Ab inh: inactive; GRK2 aptamer HTS: inactive; GASC-1 inh: inactive; PREPL inhibitor: inactive; VLA-4 inh: inactive

How did CCCCn1c(N)c(N(CC(C)C)C(=O)CN2C(=O)NC3(CCC(C(C)(C)CC)CC3)C2=O)c(=O)[nH]c1=O (stereo not drawn) do in these assays?
Pemphigus Ab inh: inactive

How did Cc1cc(C(=O)Nc2nncs2)oc1C do in these assays?
Pemphigus Ab inh: inactive; GRK2 aptamer HTS: 90; GASC-1 inh: inactive; PREPL inhibitor: inactive; VLA-4 inh: inactive; GRK2 CP1: inactive; Aptamer quench SP: inactive

Results for O=C(NN1C(=O)/C(=C/C=C/c2ccco2)SC1=S)c1ccccc1O ?
Pemphigus Ab inh: inactive; GRK2 aptamer HTS: inactive; GASC-1 inh: inactive; PREPL inhibitor: inactive; VLA-4 inh: inactive; GRK2 CP1: inactive; Aptamer quench SP: inactive

How did CC(=O)n1cc([C@@H]2C=C(C(=O)Nc3ccccc3)O[C@H](OCc3ccc(CO)cc3)C2)c2ccccc21 do in these assays?
Pemphigus Ab inh: inactive; GRK2 aptamer HTS: 64; GASC-1 inh: inactive; PREPL inhibitor: inactive; VLA-4 inh: inactive; GRK2 CP1: inactive; Aptamer quench SP: inactive

What do the screens show for `CCN1/C(=C/c2ccc3cc(C)ccc3[n+]2CC)Sc2cc(C)c(C)cc21`?
Pemphigus Ab inh: inactive

What do the screens show for `CC1Cc2ccccc2N1C(=O)CN(C)CC(=O)Nc1ccc(OC(F)(F)F)cc1` (stereo not drawn)?
Pemphigus Ab inh: inactive; GRK2 aptamer HTS: inactive; GASC-1 inh: inactive; PREPL inhibitor: inactive; VLA-4 inh: inactive

What do the screens show for `COc1cc(CCC(=O)NCc2ccc(F)cc2)cc(OC)c1OC`?
Pemphigus Ab inh: inactive; GRK2 aptamer HTS: inactive; GASC-1 inh: inactive; PREPL inhibitor: inactive; VLA-4 inh: inactive; GRK2 CP1: inactive; Aptamer quench SP: inactive

How did CCOC(=O)c1cc(-c2ccccc2)n(Cc2cc(CC)no2)n1 do in these assays?
Pemphigus Ab inh: inactive; GRK2 aptamer HTS: inactive; GASC-1 inh: inactive; PREPL inhibitor: inactive; VLA-4 inh: inactive

Results for Nc1nc2c(ccc3ccccc32)s1 ?
GRK2 aptamer HTS: inactive; GASC-1 inh: inactive; PREPL inhibitor: inactive; VLA-4 inh: inactive; GRK2 confirm 2: inactive; FAM quench SP: inactive

Results for C[C@@H](C(=O)Nc1ccc2ccccc2c1)[C@@H]1C[C@@]1(C)[C@@H](NC(=O)OCc1ccccc1)c1ccccc1 ?
Pemphigus Ab inh: inactive; GRK2 aptamer HTS: inactive; GASC-1 inh: inactive; PREPL inhibitor: inactive; VLA-4 inh: inactive

What do the screens show for `Cc1cccc(N2CCN(c3nc(C)cc(C)c3C#N)CC2C)c1` (stereo not drawn)?
Pemphigus Ab inh: inactive; GRK2 aptamer HTS: inactive; GASC-1 inh: inactive; PREPL inhibitor: inactive; VLA-4 inh: inactive

Results for CCCCN(C)C(=O)c1cc2c(Cl)nc3ccccc3c2s1 ?
Pemphigus Ab inh: inactive; GRK2 aptamer HTS: 49; GASC-1 inh: inactive; PREPL inhibitor: inactive; VLA-4 inh: inactive; GRK2 CP1: inactive; Aptamer quench SP: inactive

Results for COc1cccc(CN2CCC(C(=O)N3CCN(c4ccccc4F)CC3)CC2)c1OC ?
Pemphigus Ab inh: inactive; GRK2 aptamer HTS: 60; GASC-1 inh: inactive; PREPL inhibitor: inactive; VLA-4 inh: inactive; GRK2 confirm 2: inactive; FAM quench SP: inactive

What do the screens show for `CCC(C)[C@H]1CN=C(N)N1CCc1cc(C(F)(F)F)cc(C(F)(F)F)c1` (stereo partly drawn)?
Pemphigus Ab inh: inactive; GRK2 aptamer HTS: inactive; GASC-1 inh: inactive; PREPL inhibitor: inactive; VLA-4 inh: inactive

Results for CCOCCCNC(=O)c1ccc(N2CCCC2)c(NS(=O)(=O)c2ccc(C)cc2)c1 ?
Pemphigus Ab inh: inactive; GRK2 aptamer HTS: 96; GASC-1 inh: inactive; PREPL inhibitor: inactive; VLA-4 inh: inactive; GRK2 CP1: inactive; Aptamer quench SP: inactive

How did CCCCSCCCNC(=O)CCCN1C(=O)c2ccccc2Sc2ncccc21 do in these assays?
Pemphigus Ab inh: inactive; GRK2 aptamer HTS: inactive; GASC-1 inh: inactive; PREPL inhibitor: inactive; VLA-4 inh: inactive

Results for O=C1Nc2cc(C(F)(F)F)ccc2N2CCCCC12 (stereo not drawn) ?
Pemphigus Ab inh: inactive; GRK2 aptamer HTS: 52; GASC-1 inh: inactive; PREPL inhibitor: inactive; VLA-4 inh: inactive; GRK2 confirm 2: inactive; FAM quench SP: inactive

How did Cc1cc(C)nc(SCC(CSc2nc(C)cc(C)n2)C(=O)O)n1 do in these assays?
Pemphigus Ab inh: inactive; GRK2 aptamer HTS: inactive; GASC-1 inh: inactive; PREPL inhibitor: inactive; VLA-4 inh: inactive

What do the screens show for `CC1CCCCN1S(=O)(=O)c1ccc(N(C(=O)c2cnccn2)C(C(=O)NC2CCCCC2)c2cccs2)cc1` (stereo not drawn)?
Pemphigus Ab inh: inactive; GRK2 aptamer HTS: inactive; GASC-1 inh: inactive; PREPL inhibitor: inactive; VLA-4 inh: inactive

How did COc1ccccc1COC(=O)Nc1c(C)nn(C)c1Cl do in these assays?
Pemphigus Ab inh: inactive; GRK2 aptamer HTS: inactive; GASC-1 inh: inactive; PREPL inhibitor: inactive; VLA-4 inh: inactive

What do the screens show for `CC(c1ccco1)N(C(=O)C12CC3CC(CC(C)(C3)C1)C2)c1ccccn1` (stereo not drawn)?
Pemphigus Ab inh: inactive; GRK2 aptamer HTS: 55; GASC-1 inh: inactive; PREPL inhibitor: inactive; VLA-4 inh: inactive; GRK2 CP1: inactive; Aptamer quench SP: inactive

How did COc1ccc(CN(C)C(=O)Cn2ccsc2=N)cc1OC do in these assays?
Pemphigus Ab inh: inactive; GRK2 aptamer HTS: inactive; GASC-1 inh: inactive; PREPL inhibitor: inactive; VLA-4 inh: inactive; GRK2 CP1: inactive; Aptamer quench SP: inactive

Results for O=C(NCCc1c[nH]c2ccccc12)C(=O)NCC(c1ccco1)N1CCN(c2ccc(F)cc2)CC1 (stereo not drawn) ?
GRK2 aptamer HTS: inactive; GASC-1 inh: inactive; PREPL inhibitor: inactive; VLA-4 inh: inactive

What do the screens show for `COc1ccc(CCNS(=O)(=O)c2ccc3c(c2)CCCC3)cc1OC`?
Pemphigus Ab inh: inconclusive; GRK2 aptamer HTS: 42; GASC-1 inh: inactive; PREPL inhibitor: inactive; VLA-4 inh: inactive; GRK2 confirm 2: inactive; FAM quench SP: inactive
